Results: PubChem BioAssay AID652015 (National Center for Advancing Translational Sciences (NCATS), 2013)
Inconclusive results are not listed. Active and inactive are the calls of the source. Calls come from the whole dose curve; as a rule, active = well fitted inhibition curve with a large enough effect; inconclusive = small, poorly fitted or top-dose-only effect; inactive = no such curve, though single readings can be large or run the other way.

Molecular target: Coelenterazine h 2-monooxygenase (Renilla reniformis) (UniProt P27652)
Sequence (P27652 whole entry, looked up): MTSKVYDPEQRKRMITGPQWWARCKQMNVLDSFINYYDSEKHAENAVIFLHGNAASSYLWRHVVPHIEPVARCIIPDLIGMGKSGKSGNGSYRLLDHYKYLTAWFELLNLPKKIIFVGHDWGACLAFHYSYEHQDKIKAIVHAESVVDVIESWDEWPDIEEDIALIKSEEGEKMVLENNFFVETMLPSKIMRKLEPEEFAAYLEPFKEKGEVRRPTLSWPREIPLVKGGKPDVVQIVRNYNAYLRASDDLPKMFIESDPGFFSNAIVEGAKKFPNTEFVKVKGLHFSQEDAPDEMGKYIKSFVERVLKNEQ
Assay: qHTS Assay for Inhibitors of Sea Pansy Luciferase from the GSK Published Protein Kinase Inhibitor Set
Text: FLuc (firefly luciferase) is the prototypical bioluminescent reporter gene from Photinus pyralis.[1] The enzyme catalyzes the oxidation luciferin via luciferin-AMP to produce light. FLuc is used in cell-based reporter gene-based assays for screening small molecule chemical libraries. However, small molecule luciferase inhibitors present in most large chemical libraries are often enriched in the output of high throughput screens using this reporter sometimes complicating interpretation and candidate selection.
RLuc is a bioluminescent reporter gene luciferase from Renilla reniformis, also known as the sea pansy. RLuc uses the luciferin substrate coelenterazine. […]
Three microliters containing renilla luciferase substrate in buffer (final concentrations: 50mM Tris acetate, pH 7.5, 100uM NaCl, 0.01% Tween-20, 0.05% BSA, 5uM coelenterazine h) are dispensed into each well of a Greiner white, solid-bottom 1536-well format plate using a flying reagent dispenser (FRD). These assay plates were then treated with 23nL of compound or DMSO using a Kalypsys pin tool, which allows for delivery of a 7-point interplate titration of each compound to the assay plate (quantitative HTS), with final compound concentrations ranging from approximately 60uM to 300pM. […] Luciferase activity was then measured using an Envision plate reader (PerkinElmer), with an average incubation time of 2 min.

CNC(=O)Oc1cc(C)c(C=Cc2cncc(C(=O)NC)c2)c(C)c1
outcome: inactive
